Test systems include DU-145 prostate; K-562 leukemia; MALME-3M melanoma; MDA-MB-231 breast; RXF 393 renal; SF-268 CNS; SF-295 CNS; SF-539 CNS; UACC-257 melanoma; M14 melanoma; HCT-15 colon; HT29 colon; SNB-75 CNS; SNB-19 CNS; U251 CNS; PC-3 prostate; SK-MEL-5 melanoma; UACC-62 melanoma; LOX IMVI melanoma; SK-MEL-28 melanoma.
Common to all, as to assay: NCI-60 one-dose screen, 48 h (100 = growth as untreated, 0 = no growth, -100 = all killed)
Common to all, as to conditions: 10 µM unless noted

Compounds without any hit were thinned out: in the full panel of roughly 83,000, 20% have a hit.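 Values shown are percent growth following 48 h exposure of cells in 96-well plates to a single concentration of compound; below 10 was considered active.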 Values without a mark were called inactive. Activity calls are given as the source filed them.

As for `CCCN1C(=O)CSC1=Nc1ccc2cc3ccc(N=C4SCC(=O)N4CCC)cc3nc2c1`, the growth was 83.7% in the assay with DU-145 prostate; 21.4% in the assay on K-562 leukemia; 33.5% with MALME-3M melanoma; 18.5% in the assay with MDA-MB-231 breast; -27.9% (active) in the assay with RXF 393 renal; 62.9% in the assay on SF-268 CNS. Further, the growth is 23% in the assay with SF-295 CNS; 46% in the assay with SF-539 CNS; 43.9% in the assay with UACC-257 melanoma; 50.7% with M14 melanoma; 24.4% in the assay on HCT-15 colon; 4.45% (active) in the assay on HT29 colon. The growth in the assay on SNB-75 CNS was 29.6%; with SNB-19 CNS, 55.4%; with U251 CNS, 36.9%; in the assay with PC-3 prostate it was 16.7%; in the assay on SK-MEL-5 melanoma, -17.7% (active); in the assay on UACC-62 melanoma it was 36.9%. The growth with LOX IMVI melanoma was 11.4%; in the assay with SK-MEL-28 melanoma, 86.5%.

Consider `c1ccc2nc(Cn3cc[n+](Cc4ccc5ccccc5n4)c3)ccc2c1`, for which the growth was 88.7% with DU-145 prostate; 41.1% with K-562 leukemia; 50.2% in the assay on MALME-3M melanoma; 77.9% in the assay with MDA-MB-231 breast; 86.6% in the assay with RXF 393 renal; 67.1% with SF-268 CNS. Also, the growth was 91.5% with SF-295 CNS; 58.8% with SF-539 CNS; 21.9% in the assay with UACC-257 melanoma; 69% in the assay on M14 melanoma; 102% in the assay on HCT-15 colon; 41.9% in the assay on HT29 colon. In addition, the growth is 70.7% in the assay on SNB-75 CNS; 47.7% with SNB-19 CNS; 44.2% with U251 CNS; 42.6% in the assay on PC-3 prostate; 16.9% in the assay with SK-MEL-5 melanoma; 54.6% in the assay with UACC-62 melanoma. Further, the growth in the assay on LOX IMVI melanoma is 75.4%; in the assay with SK-MEL-28 melanoma, 63.8%.

For `O=C(NCCNc1nccc(-c2c(-c3cccc(O)c3)nc3sccn23)n1)c1cc(N2CCOCC2)cc(C(F)(F)F)c1`, the growth in the assay on DU-145 prostate is 110%; in the assay on K-562 leukemia it was 70.7%; in the assay with MALME-3M melanoma, 3.04% (active); in the assay with MDA-MB-231 breast it was 74.1%; in the assay on RXF 393 renal, 77.8%; in the assay on SF-268 CNS, 102%. Besides, the growth in the assay on SF-295 CNS was 84.4%; in the assay with SF-539 CNS, 101%; with UACC-257 melanoma, 16.7%; with M14 melanoma, 22.4%; with HCT-15 colon it was 92%; in the assay on HT29 colon, 49.2%. Also, the growth is 83.2% in the assay on SNB-75 CNS; 125% in the assay with SNB-19 CNS; 105% in the assay on U251 CNS; 78.2% in the assay on PC-3 prostate; 58.4% in the assay on SK-MEL-5 melanoma; 8.5% (active) in the assay on UACC-62 melanoma. The results for the growth in the assay on LOX IMVI melanoma and with SK-MEL-28 melanoma were 52.3% and 44.4%, respectively.

As for `OC[C@@H](O)C(O[C@@H]1O[C@H](CO)[C@H](O)[C@H](O)[C@H]1O)[C@H](O)[C@@H](O)CO` (stereo not given in full), the growth in the assay on DU-145 prostate is 111%; with K-562 leukemia, 104%; in the assay on MALME-3M melanoma, 97.6%; in the assay on MDA-MB-231 breast, 97.3%; in the assay on RXF 393 renal, 108%; in the assay on SF-268 CNS, 109%. The growth with SF-295 CNS is 96.1%; in the assay on SF-539 CNS, 101%; in the assay on UACC-257 melanoma, 106%; with M14 melanoma it was 99.9%; with HCT-15 colon, 98.2%; in the assay on HT29 colon, 103%. Also, the growth was 98.6% in the assay on SNB-75 CNS; 107% in the assay on SNB-19 CNS; 97.6% with U251 CNS; 86.6% with PC-3 prostate; 106% with SK-MEL-5 melanoma; 99.1% in the assay on UACC-62 melanoma. Besides, the growth is 98.8% in the assay with LOX IMVI melanoma and 110% with SK-MEL-28 melanoma.

As for `O=c1c2ccccc2sc2c(NCCCNCCO)nc3ccccc3c12`, the growth with DU-145 prostate was 16.5%; with K-562 leukemia, -39.5% (active); in the assay on MALME-3M melanoma, -55.3% (active); in the assay with MDA-MB-231 breast, -10.6% (active); in the assay with RXF 393 renal, 14.2%; in the assay on SF-268 CNS it was 37.5%. Besides, the growth in the assay on SF-295 CNS was -3.85% (active); in the assay on SF-539 CNS it was 54.7%; in the assay on UACC-257 melanoma, 64%; in the assay on M14 melanoma, -61.8% (active); in the assay on HCT-15 colon, 13.7%; with HT29 colon, -47.3% (active). Moreover, the growth in the assay on SNB-75 CNS was 35.3%; with SNB-19 CNS, 63.7%; in the assay on U251 CNS it was 21.3%; in the assay with PC-3 prostate, 22.1%; with SK-MEL-5 melanoma, -64.7% (active); with UACC-62 melanoma, -17.8% (active). Also, the growth in the assay with LOX IMVI melanoma was -87.4% (active); in the assay on SK-MEL-28 melanoma, -18.1% (active).

For the compound `COc1ccc(OCC(O)CN2CCN(c3ccc(Cl)cc3)CC2)cc1` (stereo not given), the growth in the assay on DU-145 prostate was 112%; in the assay with K-562 leukemia, 105%; in the assay on MALME-3M melanoma, 106%; in the assay with MDA-MB-231 breast, 88.1%; in the assay on RXF 393 renal, 98%; in the assay on SF-268 CNS, 105%. Further, the growth with SF-295 CNS is 92.1%; in the assay with SF-539 CNS it was 95.5%; in the assay with UACC-257 melanoma, 81.9%; with M14 melanoma it was 102%; with HCT-15 colon, 105%; in the assay on HT29 colon, 98.5%. The growth was 84.7% with SNB-75 CNS; 85.7% in the assay on SNB-19 CNS; 94.5% in the assay on U251 CNS; 104% in the assay with PC-3 prostate; 84.3% in the assay with SK-MEL-5 melanoma; 84.9% in the assay with UACC-62 melanoma. The results for the growth in the assay on LOX IMVI melanoma and with SK-MEL-28 melanoma were 91.4% and 114%, respectively.

With `COc1ccc2c(c1)OC(N)=C(C#N)C2c1ccc(F)c(F)c1` (stereo not given), the growth in the assay on DU-145 prostate is 30.4%; with K-562 leukemia, 9.04% (active); in the assay on MALME-3M melanoma, 78.4%; with MDA-MB-231 breast it was 44.5%; in the assay on RXF 393 renal it was -9.6% (active); in the assay with SF-268 CNS, 56.7%. Besides, the growth with SF-295 CNS was 23.1%; in the assay with SF-539 CNS, 14.6%; with UACC-257 melanoma, 73%; in the assay with M14 melanoma, 18.8%; with HCT-15 colon, 29.6%; in the assay with HT29 colon it was 3.2% (active). Besides, the growth in the assay with SNB-75 CNS is 9.47% (active); in the assay with SNB-19 CNS, 28.7%; in the assay with U251 CNS it was 31%; in the assay with PC-3 prostate, 24.2%; with SK-MEL-5 melanoma, 24.2%; with UACC-62 melanoma it was 38.1%. Also, the results for the growth in the assay on LOX IMVI melanoma and with SK-MEL-28 melanoma were 54.2% and 68.2%, respectively.

On to `Nc1ncnc2c1ccn2-c1cccc(NC(=O)c2cccc(C(F)(F)F)c2)c1`, for which the growth is 81.8% in the assay with DU-145 prostate; 59% with K-562 leukemia; 98.4% in the assay with MALME-3M melanoma; 58.4% with MDA-MB-231 breast; 58.5% in the assay on RXF 393 renal; 67.5% in the assay on SF-268 CNS. Also, the growth was 36.4% with SF-295 CNS; 64.4% with SF-539 CNS; 93.2% with UACC-257 melanoma; 83.9% with M14 melanoma; 41.7% in the assay on HCT-15 colon; 58.4% in the assay with HT29 colon. In addition, the growth was 67% in the assay with SNB-75 CNS; 88.4% in the assay with SNB-19 CNS; 44.9% with U251 CNS; 51.7% in the assay with PC-3 prostate; 41.1% in the assay on SK-MEL-5 melanoma; 77.3% with UACC-62 melanoma. Also, the growth with LOX IMVI melanoma is 62.2%; with SK-MEL-28 melanoma, 85.1%.

Values taken from PubChem BioAssay (NCI).
